# Tested on: GRK1
# Settings: concentration: 1 μM, replicates: in singlicate; n = 1
# 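Further: KINOMEscan kinase panel screen.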
row,Structure (SMILES),%Inh [%]
1,Cn1cncc1-c1ccc2ncnc(Nc3ccc(OCc4ccccc4)cc3)c2c1 [GW320571],8
2,Cc1cc(-c2ccc3c(c2)CC[C@@H](N[C@@H](C)c2ccccc2)C3)cnc1N.Cl [GW412617],0
3,Fc1cccc(COc2nnc(-c3ccc4c(c3)CCO4)o2)c1,0
4,O=C(Nc1n[nH]c2cc(-c3cccc(F)c3F)ccc12)C1CC1 [SB-733894],44
5,COc1cc(Nc2nccc(N3CCC(NC(=O)Nc4cc(C)ccc4C)C3)n2)cc(OC)c1OC (stereo not shown) [GSK1379762],0
6,CC(C)(C)c1ccc(C(=O)Nc2cn3cc(Cl)ccc3n2)cc1,10
7,COc1ccc2nc(-c3cccc(C)n3)nc(Nc3ccncc3)c2c1 [GSK204919],0
8,Cc1c(O)cccc1Nc1ccnc2ccc(C(F)(F)F)cc12.Cl [GW466413],14
9,Cc1ccc(-c2cc(-c3c[nH]nc3-c3ccccn3)ccn2)cc1 [GW684088],8
10,O=S(=O)(c1ccc(-c2ccnc3[nH]ccc23)cc1)N1CCCC1 [GSK846226],0
11,Cn1ccc2ncnc(Oc3cccc(C(=O)Nc4ccccc4)c3)c21,0
12,CCCc1ccc(S(=O)(=O)NC2CCN(c3ccnc(Nc4ccc(F)cc4)n3)C2)cc1 (stereo not shown) [GSK1379715],100
13,O=C1NC(=O)C(N2CCc3ccccc32)=C1c1ccccc1Cl [SB-373598],19
14,COC(=O)c1c(-c2ccccc2)c2cc(OC)ccc2c(=O)n1Cc1ccccc1,0
15,COc1cccc(-c2cc(-c3c[nH]nc3-c3ccccn3)ccn2)c1 [GW680338],1
16,COc1cc2ncnc(Nc3ccc4nc(-c5ccccc5)[nH]c4c3)c2cc1OC.Cl [GW282450],0
17,COC(=O)c1c(-c2ccccc2)c2cc(C(=O)O)ccc2c(=O)n1Cc1ccccc1,0
18,Cc1cccc(-c2nc(Nc3ccncc3)c3ccccc3n2)n1 [GW855857],0

row,Structure (SMILES),%Inh [%]
1,Cc1cccc(-c2nc(-c3ccc(S(C)(=O)=O)cc3)sc2-c2ccnc(NCCc3ccccc3)c2)c1,11
2,CN(C)CCN(C)C(=O)c1cc(-c2ccncc2)c(-c2ccc(Cl)c(O)c2)o1.Cl.Cl [SB-710397],4
3,Cc1nnc(-c2ccc3occ(-c4ccc(S(C)=O)cc4)c3c2)[nH]1 (stereo not shown),20
4,COc1cc2nccc(Nc3ccc(NC(=O)c4ccc(C)cc4)c(O)c3)c2cc1OC.Cl [GW440132],0
5,Cc1cccc(-c2cc(Nc3ccncc3)c3ccccc3n2)n1 [GSK223675],0
6,Cn1ccc2ncnc(Oc3ccc(Nc4nc5ccccc5[nH]4)cc3)c21,4
7,Cc1cc(NCC(c2ccccc2)c2ccccc2)nc(NCc2ccc(C(F)(F)F)cc2)n1 [GW497681],0
8,Cc1cccc(-c2nc(C)cc(Nc3ccncc3)n2)n1 [GSK257997],0
9,Cl.c1ccc(-c2n[nH]cc2-c2ccnc(-c3ccc(CN4CCOCC4)cc3)c2)nc1 [GW776245],37
10,Cc1ccc(NC(=O)Nc2cc(C(C)(C)C)nn2-c2ccccc2)cc1 [GSK1014915],9
11,CC1=C(C(=O)Nc2cc3cn[nH]c3cc2F)C(c2ccc(C(F)(F)F)cc2)CC(=O)N1 (stereo not shown) [GSK429286],5
12,Nc1nc(-c2nccs2)c(-c2ccnc3ccccc23)s1 [GW693542],0
13,COc1ccc(C2=C(Nc3cccc(C(=O)O)c3)C(=O)NC2=O)cc1 [SB-390765],30
14,O=C(O)COc1ncnc2cc(-c3ccc4[nH]ncc4c3)sc12,3
15,Cc1cccc(-c2nc(Nc3cccc(C(N)=O)c3)c3ccccc3n2)n1 [GW876019],14
16,CC(C)(C)c1ccc(C(=O)Nc2cn3cc(-c4cccnc4)ccc3n2)cc1,41
17,COc1ccccc1CNC(=O)c1cc(C(=O)c2ccccc2C)c[nH]1 [GSK364507],0

# Tested on: T1, GRK2
# T1 construct: gene ADRBK1
# Settings: concentration: 1 μM, replicates: in singlicate; n = 1
row,Structure (SMILES),%Inh [%]
1,Cn1cncc1-c1ccc2ncnc(Nc3ccc(OCc4ccccc4)cc3)c2c1 [GW320571],7
2,Cc1cc(-c2ccc3c(c2)CC[C@@H](N[C@@H](C)c2ccccc2)C3)cnc1N.Cl [GW412617],0
3,Fc1cccc(COc2nnc(-c3ccc4c(c3)CCO4)o2)c1,0
4,O=C(Nc1n[nH]c2cc(-c3cccc(F)c3F)ccc12)C1CC1 [SB-733894],0
5,COc1cc(Nc2nccc(N3CCC(NC(=O)Nc4cc(C)ccc4C)C3)n2)cc(OC)c1OC (stereo not shown) [GSK1379762],0
6,CC(C)(C)c1ccc(C(=O)Nc2cn3cc(Cl)ccc3n2)cc1,0
7,COc1ccc2nc(-c3cccc(C)n3)nc(Nc3ccncc3)c2c1 [GSK204919],0
8,Cc1c(O)cccc1Nc1ccnc2ccc(C(F)(F)F)cc12.Cl [GW466413],0
9,Cc1ccc(-c2cc(-c3c[nH]nc3-c3ccccn3)ccn2)cc1 [GW684088],0
10,O=S(=O)(c1ccc(-c2ccnc3[nH]ccc23)cc1)N1CCCC1 [GSK846226],0
11,Cn1ccc2ncnc(Oc3cccc(C(=O)Nc4ccccc4)c3)c21,0
12,CCCc1ccc(S(=O)(=O)NC2CCN(c3ccnc(Nc4ccc(F)cc4)n3)C2)cc1 (stereo not shown) [GSK1379715],0
13,O=C1NC(=O)C(N2CCc3ccccc32)=C1c1ccccc1Cl [SB-373598],0
14,COC(=O)c1c(-c2ccccc2)c2cc(OC)ccc2c(=O)n1Cc1ccccc1,0
15,COc1cccc(-c2cc(-c3c[nH]nc3-c3ccccn3)ccn2)c1 [GW680338],0
16,COc1cc2ncnc(Nc3ccc4nc(-c5ccccc5)[nH]c4c3)c2cc1OC.Cl [GW282450],0
17,COC(=O)c1c(-c2ccccc2)c2cc(C(=O)O)ccc2c(=O)n1Cc1ccccc1,0
18,Cc1cccc(-c2nc(Nc3ccncc3)c3ccccc3n2)n1 [GW855857],0

row,Structure (SMILES),%Inh [%]
1,Cc1cccc(-c2nc(-c3ccc(S(C)(=O)=O)cc3)sc2-c2ccnc(NCCc3ccccc3)c2)c1,0
2,CN(C)CCN(C)C(=O)c1cc(-c2ccncc2)c(-c2ccc(Cl)c(O)c2)o1.Cl.Cl [SB-710397],0
3,Cc1nnc(-c2ccc3occ(-c4ccc(S(C)=O)cc4)c3c2)[nH]1 (stereo not shown),0
4,COc1cc2nccc(Nc3ccc(NC(=O)c4ccc(C)cc4)c(O)c3)c2cc1OC.Cl [GW440132],0
5,Cc1cccc(-c2cc(Nc3ccncc3)c3ccccc3n2)n1 [GSK223675],0
6,Cn1ccc2ncnc(Oc3ccc(Nc4nc5ccccc5[nH]4)cc3)c21,0
7,Cc1cc(NCC(c2ccccc2)c2ccccc2)nc(NCc2ccc(C(F)(F)F)cc2)n1 [GW497681],0
8,Cc1cccc(-c2nc(C)cc(Nc3ccncc3)n2)n1 [GSK257997],0
9,Cl.c1ccc(-c2n[nH]cc2-c2ccnc(-c3ccc(CN4CCOCC4)cc3)c2)nc1 [GW776245],0
10,Cc1ccc(NC(=O)Nc2cc(C(C)(C)C)nn2-c2ccccc2)cc1 [GSK1014915],0
11,CC1=C(C(=O)Nc2cc3cn[nH]c3cc2F)C(c2ccc(C(F)(F)F)cc2)CC(=O)N1 (stereo not shown) [GSK429286],27
12,Nc1nc(-c2nccs2)c(-c2ccnc3ccccc23)s1 [GW693542],0
13,COc1ccc(C2=C(Nc3cccc(C(=O)O)c3)C(=O)NC2=O)cc1 [SB-390765],0
14,O=C(O)COc1ncnc2cc(-c3ccc4[nH]ncc4c3)sc12,20
15,Cc1cccc(-c2nc(Nc3cccc(C(N)=O)c3)c3ccccc3n2)n1 [GW876019],0
16,CC(C)(C)c1ccc(C(=O)Nc2cn3cc(-c4cccnc4)ccc3n2)cc1,0
17,COc1ccccc1CNC(=O)c1cc(C(=O)c2ccccc2C)c[nH]1 [GSK364507],0

# From PMC5540273 (PLoS ONE, 2017)
